In the supplement of paper PMC6853941:
Values without a mark were called inactive.

System: MCF10A
Experiment: perturbation Mahalanobis distance of morphological profile vs DMSO controls (Mahalanobis distance (SD units)); higher = stronger morphological change, active = 7 or more
Details: 72 h
Experimental: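 MCF10A cells were seeded onto drugs dispensed acoustically into 384-well plates, using one dose per drug chosen from its human peak plasma concentration, and incubated for 72 h at 37 °C. Cells were stained for DNA, tubulin and mitochondria and imaged; 78 CellProfiler features were extracted, plate-normalised and compared with DMSO wells.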

[1] = screen batch: Batch1_Mahalanobis_Distance
[2] = screen batch: Batch2_Mahalanobis_Distance

Compound	perturbation Mahalanobis distance [1]	perturbation Mahalanobis distance [2]
COc1cc(C)c(/C=C/C(C)=C/C=C/C(C)=C/C(=O)O)c(C)c1C [Acitretin] (7.7 µM)	6.19	–
O=C1OCCN1/N=C/c1ccc([N+](=O)[O-])o1 [Furazolidone] (22.2 µM)	3.46	3.27
CC1CNc2c(cccc2S(=O)(=O)N[C@@H](CCCN=C(N)N)C(=O)N2CC[C@@H](C)C[C@@H]2C(=O)O)C1 (stereo not given in full) [Argatroban] (6.9 µM)	3.61	2.75
CC(=O)O[C@@]12CO[C@@H]1C[C@H](O)[C@@]1(C)C(=O)[C@H](O)C3=C(C)[C@@H](OC(=O)[C@H](O)[C@@H](NC(=O)OC(C)(C)C)c4ccccc4)C[C@@](O)([C@@H](OC(=O)c4ccccc4)[C@H]21)C3(C)C [Docetaxel] (22.7 µM)	–	2.26
O=C(Nc1ncc([N+](=O)[O-])s1)c1ccccc1O [Tizoxanide] (48.8 µM)	–	3
C#C[C@]1(O)CC[C@H]2[C@@H]3CCC4=CC(=O)CC[C@@H]4[C@H]3CC[C@@]21CC [Levonorgestrel] (0.24 µM)	3.22	2.71
C[C@@H](NCCCc1cccc(C(F)(F)F)c1)c1cccc2ccccc12 [Cinacalcet] (0.4 µM)	2.7	2.58
CN(C)CCCC1(c2ccc(F)cc2)OCc2cc(C#N)ccc21 (stereo not given) [Citalopram] (3.1 µM)	2.77	2.43
CN(C)C(=N)N=C(N)N [Metformin] (38.4 µM)	1.76	1.8
